# Source: PubChem BioAssay (University of Kansas High Throughput Screening Laboratory)
# mHTT CaM bind: mutant huntingtin-calmodulin interaction inhibitors – biochemical, AlphaScreen, primary screen; 190,000 compounds, 3.6% hits; P42858; inhibition, % at 15 µM; AlphaScreen His-mHTT/GST-CaM binding, luminescence;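 further: 0% = both proteins with DMSO and 100% = one protein alone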
# Pf apPOL block: Pf-apPOL inhibitors, biochemical, fluorescence; Plasmodium falciparum apicoplast DNA polymerase (apPOL); Recombinant Pf-apPOL, molecular beacon fluorescence, 1.5 h; inhibition, % at 10 µM; 210,000 compounds, 0.25% hits
# Active calls of the source: *; i = inactive; nt = no result shown; + = active, no number. The sample as a whole holds a higher share of hits than the screen did. No stated cut-off is given here; in the data, active means inhibition above about 50%; inactive means the rest.
SMILES,mHTT CaM bind,Pf apPOL block
NC(=S)NN=Cc1ccc([N+](=O)[O-])s1,nt,0
COc1ccc(C(NC(C)=O)c2ccc3cccnc3c2O)cc1 (stereo not drawn),100*,4
O=C(CN(c1cc(C(F)(F)F)ccc1Cl)S(=O)(=O)c1ccccc1)Nc1ccccc1,99*,-5
O=C(O)COc1ccc2c(c1)OC(=Cc1cccc(Br)c1)C2=O,-3,15
O=C1CN(C(=O)CCC2CCCC2)C(c2ccc(F)cc2)c2cc(Br)ccc2N1 (stereo not drawn),77*,-3
O=C(CCc1cc2ccccc2[nH]c1=O)N1CCSCC1,100*,-6
O=C(Nc1ccc(Cl)cc1)C1C2/C=C\CCCCC21 (stereo not drawn),-3,1
CN(C)c1ccc(/C=C2/SC(=Nc3ccccc3Cl)NC2=O)cc1,54*,-69
Oc1ccc(I)nc1CCc1ccccc1,-12,2
CC1=C(C(=O)Nc2ccccc2)C(c2ccccc2)n2c(s/c(=C\c3cccs3)c2=O)=N1 (stereo not drawn),-1,2
CCn1c(=O)c2c(ncn2Cc2ccccc2F)n(-c2cccc(C)c2)c1=O,13,-1
O=C(O)CCCC(=O)Nc1ccc([N+](=O)[O-])cc1,-4,-2
COc1ccc(CN2COc3ccc4c(c3C2)OC(=Cc2ccco2)C4=O)cc1,51*,-6
CC1CCCN(S(=O)(=O)c2ccc(Cl)cc2)C1 (stereo not drawn),-14,-4
CC(C)C[C@@H]1COc2cccc(N3CCN(Cc4ccccc4F)CC3)c2S(=O)(=O)N1,44,-6
CCCCC[C@H](C)N1C[C@H](COCc2ccccc2)Oc2cc(N3CC[C@@H](O)C3)ccc2S1(=O)=O,92*,-19
Cc1ccc(F)cc1S(=O)(=O)N1CCC2(C1)NCc1ccccc1NC2=NC(C)(C)C (stereo not drawn),70*,-2
CC1CC(=O)N(c2ccc(N3CC4(C)CC3CC(C)(C)C4)c([N+](=O)[O-])c2)C1=O (stereo not drawn),37,-18
CCCc1[nH]nc2c1C1(C(=O)N(CC(=O)O)c3ccccc31)C(C#N)=C(N)O2 (stereo not drawn),6,-5
COc1cc(/C=C2\SC(=O)N(c3ccccc3)C2=O)cc(Br)c1O,8,-6
Cc1cc(O)c2c(c1)OC(=Cc1cccs1)C2=O,59*,3
Cc1cc(C(=O)Nc2cc(C(=O)N3CCCC3)cn(C)c2=O)no1,0,-2
Cc1ccc(C)c(S(=O)(=O)N2CCCC(C)(C(=O)NCc3ccc(F)cc3)C2)c1 (stereo not drawn),61*,-2
N=C1NC(=O)/C(=C/c2ccccc2Br)S1,-5,-4
Cc1[nH]nc(-c2ccc(O)c(O)c2O)c1Oc1ccccc1,97*,-6
SMILES,mHTT CaM bind,Pf apPOL block
Cc1oc(C2CCN(C(=O)Nc3ccc(C(F)(F)F)cc3)CC2)nc1C(=O)N(C)C,-5,-3
Clc1ccc2c(c1)SS(Cl)=N2 (stereo not drawn),55*,nt
Fc1cccc(CN2CCc3nc(N4CCN(c5ncccn5)CC4)ncc3C2)c1,100*,-3
Cc1nnc2c(NC(=O)c3ccccn3)cccn12,31,-16
CCOc1cc(/C=C2\C(=O)NN(c3ccc(C)c(Cl)c3)C2=O)cc(Cl)c1OCC,41,-11
COc1cc(/C=C2/C(=O)N(c3ccccc3)N=C2C)ccc1OCc1ccccc1,10,-3
CC(=O)N1c2ccc(S(=O)(=O)Nc3ccc(C)c(F)c3)cc2CC1C (stereo not drawn),16,1
CN1CCN(c2nc(-c3ccccc3)ncc2C(=O)N2CCCCC2)CC1,6,-2
CC(=O)c1c(C(C)=O)c(C)n(-c2cc(C)c(C)cc2N)c1C,22,-12
CC1CCN(S(=O)(=O)c2ccc(C(=O)O)cc2)CC1,-3,-14
O=C(N=Nc1c(O)[nH]c2ccc(Br)cc12)c1ccco1,nt,80*
CCOc1cc(/C=C2\SC(=N)NC2=O)ccc1OCc1ccc(F)cc1,60*,-4
O=[N+]([O-])c1cc(C2C=C(c3ccc(Cl)cc3)Nc3nnnn32)ccc1Cl (stereo not drawn),37,-4
O=C(CC1CCN(S(=O)(=O)c2ccc(Br)s2)CC1)N1CCCCC1,-9,4
Cc1ccccc1CSCc1ccc(C(=O)N2CCC(c3ccncc3)CC2)o1,58*,-1
CCc1ccc2nc(N3CCC(C(=O)NCCCN(C)C)CC3)sc2c1,0,-1
CCN(c1ccc(OC)cc1)S(=O)(=O)c1ccc2[nH]c3c(c2c1)CCCCC3,70*,-3
COc1cc(C=Nc2c(-c3ccco3)nc3ccc(Cl)cn23)ccc1O,27,-6
COc1ccc(Cn2c(=O)c3c(n4cnnc24)-c2ccccc2CC32CCCCC2)cc1,8,7
Cc1nnsc1C(=O)Nc1ccc2c(c1)C(=O)OC2,nt,-3
CCCN1CCN(C(=O)CC2CCN(C(=O)c3[nH]c(C)c(C)c3C)CC2)CC1,25,-1
CCCN1CCN(c2ncc3c(n2)CCN(Cc2ccc(CC)cc2)C3)CC1,16,-4
COc1ccccc1C1Oc2ccccc2C2=C1C(c1ccc(C)cc1)n1ncnc1N2 (stereo not drawn),15,-1
CCNC(=O)C1CCN(c2ccccc2-c2ccccc2)C1=O (stereo not drawn),-2,-5
Cc1ccc(-c2nc(C(=O)NC3CCN(Cc4ccccc4)CC3)cs2)n1C,75*,-3
SMILES,mHTT CaM bind,Pf apPOL block
CN1C(=O)Cc2ccccc2C1C(=O)NC1CCCCC1 (stereo not drawn),0,-1
CC(=O)NCCc1csc(C2CCN(C(=O)c3ccc(C)c(F)c3)CC2)n1,14,-5
O=C(O)c1nnn(-c2ccccc2F)c1-c1cccnc1,3,0
CCc1ccc(S(=O)(=O)N2CCC(n3c(-c4ccco4)nc4cccnc43)C2)cc1 (stereo not drawn),-12,-1
CCOc1cc(/C=C2\C(=O)NN(c3ccc(C)c(C)c3)C2=O)cc(Cl)c1OCC,63*,-2
COc1ccc([C@H]2C[C@@H](n3cc(-c4ccc(F)cc4)nn3)[C@H](O)CN2CC2CCCCC2)cc1,-7,-3
O=[N+]([O-])c1ccc(N2CCN(c3ccccc3)CC2)c2ncccc12,15,-8
O=C(NCc1ccccc1F)C1CC(=O)N(c2ccc3c(c2)CCN3C(=O)C2CCC2)C1 (stereo not drawn),-1,-5
Cc1ccc(Nc2nc(-c3ccncc3)cs2)cc1,9,4
O=C(C1CCCCC1)N1CCCN(C2CCN(Cc3ccccc3)C2=O)CC1 (stereo not drawn),12,2
O=C(Nc1ccc2nc(-c3ccco3)c(-c3ccco3)nc2c1)N1CCOCC1,76*,-5
Cc1cc(=O)[nH]c(-n2nc(C3CC3)cc2NC(=O)C2(c3ccc(Cl)cc3)CCCC2)n1,57*,-71
O=C(NCCc1csc(C2CCN(C(=O)NC3CCCC3)CC2)n1)C1CCC1,3,-2
CN1CCN(C(=O)c2csc(N3CCN(c4ccccc4F)CC3)n2)CC1,27,-3
OC(c1ccccn1)C1CCN(Cc2c(F)cccc2F)CC1 (stereo not drawn),0,-3
COc1ccc(CCC(=O)NCC2CCN(Cc3cccs3)CC2)cc1,-3,-8
